# Test results published in PubChem BioAssay AID504534 (National Center for Advancing Translational Sciences (NCATS), 2011).
# Records with an inconclusive call do not appear. Where a call stands in place of a potency, no number is given. Calls of active or inactive are those of the source. The call rests on the fitted dose curve; in most records, active means well fitted curve in the direction sought with a large enough effect; inconclusive means small, poorly fitted or top-dose-only effect, or another doubt; inactive means no such curve, though single readings can be large or run the other way.
# Test: Secondary Assay for Inhibitors of Human Cdc-like kinase 4 (Clk4): HEK-293 Cell Viability Assay;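 further: cytotoxic hits lower the ATP light signal so activity reflects loss of viability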
# Details: HEK-293 viability, ATP luminescence (CellTiter-Glo), 24/48 h; series mostly up to 46.1 µM
# Protocol: NIH Molecular Libraries Probe Production Centers Network [MLPCN] NIH Chemical Genomics Center [NCGC] MLPCN Grant: 1R03MH084827-01 Assay Submitter (PI): Tom Misteli NCGC Assay Overview: Cytotoxicity of the active compounds in the Clk4 screens was assessed using the CellTiter-Glo Luminescent Cell Viability Assay kit (Promega, USA) in the HEK-293 (ATCC) cell line. CellTiter-Glo measures the intracellular ATP present in metabolically active cells using Ultra-Glo as the luciferase to detect ATP levels. In brief, the luciferase in the buffer catalyzes the oxidation of luciferin to oxyluciferin and light which is dependent on ATP. […] Wells treated with various concentrations of cycloheximide (Sigma) and DMSO, and wells with media alone were used as positive and negative controls, respectively. […] [1] http://www.promega.com/tbs/tb288/tb288.pdf
# NCGC Assay Protocol Summary: HEK-293 cells were grown in a flask up to 80% confluence. Cells were trypsinized, washed, and resuspended in MEM Eagle + 10% FBS + 1% pen-strep media at a concentration of 120 cells/uL. Five uL/well of cell solution was dispensed into a 1536-well assay plates (Greiner, solid white medium-binding plates) with Aurora Discovery BioRAPTR Flying Reagent Dispenser (FRD; Beckton-Dickenson). Cells were pre-incubated at 37 degree Celsius, 5% CO2 for four hours. Compound and control solutions (23nL) were then transferred to the assay plate using the Kalypsys 1536-pin tool. Assay plates were re- incubated at 37 degree Celsius, 5% CO2. After 24 or 48 hours, five uL of CellTiter Glo detection reagent was added. Luminescence signal was read with Perkin Elmer ViewLux plate reader after 30 min room temperature incubation.
# Potency means the concentration at half of the fitted maximal effect.
row,Compound,Potency
1,CCN(Cc1cccs1)c1ncnc2ccc(-c3ccc4c(c3)OCO4)cc12,inactive
2,c1cncc(CNc2ncnc3ccc(-c4ccco4)cc23)c1,inactive
3,Cc1cc(CNc2ncnc3ccc(-c4ccc5c(c4)OCO5)cc23)c(C)o1,inactive
4,Fc1cccc(CNc2ncnc3ccc(-c4ccoc4)cc23)c1,inactive
5,Cc1cccc(CNc2ncnc3ccc(-c4cccc(C)c4)cc23)c1,inactive
6,Cc1ccsc1CNc1ncnc2ccc(-c3ccc4c(c3)OCO4)cc12,inactive
7,Cc1nc(CNc2ncnc3ccc(-c4ccc5c(c4)OCO5)cc23)cs1,inactive
8,Clc1ccccc1-c1ccc2ncnc(NCc3cccs3)c2c1,inactive
9,Cc1csc(CNc2ncnc3ccc(-c4ccoc4)cc23)c1,inactive
10,c1coc(CNc2ncnc3ccc(-c4ccc5c(c4)OCO5)cc23)c1,inactive
11,Clc1cccc(-c2ccc3ncnc(NCc4cccs4)c3c2)c1,inactive
12,CN(Cc1ncc[nH]1)c1ncnc2ccc(-c3ccc4c(c3)OCO4)cc12,inactive
13,Cc1nc(CCN(C)c2ncnc3ccc(-c4ccc5c(c4)OCO5)cc23)cs1,inactive
14,C[C@@H](O)c1ccc(-c2ccc3ncnc(NCc4cccs4)c3c2)o1,inactive
15,Clc1cccc(-c2ccc3ncnc(NCc4cccnc4)c3c2)c1,inactive
16,CCN1/C(=C/C(C)=O)Sc2ccc(OC)cc21,inactive
17,CN(C)CCCNc1ncnc2ccc(-c3ccc4c(c3)OCO4)cc12,inactive
18,Cc1nc(CCNc2ncnc3ccc(-c4ccc5c(c4)OCO5)cc23)cs1,inactive
19,Cc1cccc(CNc2ncnc3ccc(-c4ccc5c(c4)OCO5)cc23)c1,inactive
20,CCOC(=O)c1ccoc1-c1ccc2ncnc(NCc3csc(C)n3)c2c1,inactive

row,Compound,Potency
1,Cc1nc(CNc2ncnc3ccc(-c4sc(C)nc4C)cc23)cs1,inactive
2,c1nc(NCC2CCCC2)c2cc(-c3ccc4c(c3)OCO4)ccc2n1,inactive
3,Cc1cccc(CNc2ncnc3ccc(-c4cccnc4)cc23)c1,inactive
4,Cc1ccc(CN(C)c2ncnc3ccc(-c4ccc(C(=O)O)o4)cc23)o1,inactive
5,Cc1nc(CNc2ncnc3ccc(-c4ccoc4C)cc23)cs1,inactive
6,Cn1cnc(CCNc2ncnc3ccc(-c4ccc5c(c4)OCO5)cc23)c1,inactive
7,Cc1ccc(CN(C)c2ncnc3ccc(-c4ccc(CO)o4)cc23)o1,12.5 µM (active)
8,c1cncc(CNc2ncnc3ccc(-c4cccnc4)cc23)c1,inactive
9,Cn1cncc1CNc1ncnc2ccc(-c3ccc4c(c3)OCO4)cc12,inactive
10,Cc1cccc(CNc2ncnc3ccc(-c4ccoc4)cc23)c1,inactive
11,Cc1cccc(-c2ccc3ncnc(NCc4cc(C)cs4)c3c2)c1,inactive
12,c1nc(NCCc2cnc[nH]2)c2ccc(-c3ccc4c(c3)OCO4)cc2n1,inactive
13,CN(CC1CCCO1)c1ncnc2ccc(-c3ccc4c(c3)OCO4)cc12 (stereo not given),inactive
14,CCCNc1ncnc2ccc(-c3ccc4c(c3)OCO4)cc12,inactive
15,O=C(O)c1ccc(-c2ccc3ncnc(NCCc4cnc[nH]4)c3c2)o1,inactive
16,Cc1nc(CNc2ncnc3ccc(-c4ccoc4)cc23)cs1,inactive
17,O=Cc1ccc(-c2ccc3ncnc(NCc4cccs4)c3c2)o1,inactive
18,Cc1ccsc1CN(C)c1ncnc2ccc(-c3ccc(COC(=O)N(C)C)o3)cc12,inactive
19,Cc1ccsc1CN(C)c1ncnc2ccc(-c3ccc([C@@H](C)O)o3)cc12,inactive
20,Cc1cccc(CNc2ncnc3ccc(-c4cccc(Cl)c4)cc23)c1,inactive
